Laboratory results published in publication PMC4552634, “A New Set of Chemical Starting Points with Plasmodium falciparum Transmission-Blocking Potential for Antimalarial Drug Discovery” (PLoS ONE, 2015).
Where two headings read alike, the source gives them in different places. Among all 13,000 compounds or so, about 3,200 (25%) showed an effect of 50% or more. The list shows a part of the results.

System: P. falciparum stage V gametocytes
Design: BacTiter-Glo ATP luminescence viability of purified stage V gametocytes in 384-well plates, per cent inhibition versus DMSO
Settings: 48 h, 5 µM, inhibitor

Structure (SMILES)	% Inhibition	% Inhibition (% Inhibition)
CCN1CCC(N(Cc2ccc(-c3ccc(C(F)(F)F)cc3)o2)C(=O)Cn2c(CCc3cccc(F)c3F)nc(=O)c3ccccc32)CC1 [TCMDC-141281]	92.96%	
O=C(Nc1cccnc1)c1cn(-c2ccccc2)nc1-c1cccs1 [TCMDC-124055]	-11.35%	
COc1ccc(NC(=O)[C@H](Cc2ccccc2)Nc2cc(C)nc(NCCc3ccc(F)cc3)n2)cc1 [TCMDC-134786]	103.7%	
COc1cccc(Nc2nc(C)cc(NCc3ccc(-n4ccnc4)cc3)n2)c1 [TCMDC-133450]	43.61%	
CC(=O)Nc1ccc(C(=O)Nc2cccc(-c3ccc(-c4nc5cc(F)ccc5[nH]4)s3)c2)cn1 [TCMDC-136833]	-51.51%	
CCc1ccc2nc(-c3ccc(F)cc3)nc(SCC(=O)Nc3sc(C)c(C)c3C#N)c2c1 [TCMDC-125430]	16.25%	
CC1(C)CN2CCCC2c2cc(NC(=O)/C=C/c3ccccc3Cl)ccc21 (stereo not drawn) [TCMDC-139348]	26.85%	
CC(C)Sc1nncc(-c2cnnc(SC(C)C)n2)n1 [TCMDC-123740]	3.174%	
Cc1cccc2[nH]c(-c3cccc(-c4cccc(CN5CCCC5CN)c4)c3)nc12 (stereo not drawn) [TCMDC-132989]	49.36%	
CC(C)Cn1c(Sc2ccc(C#N)c([N+](=O)[O-])c2)nnc1-c1cccc(Cl)c1 [TCMDC-135580]	40.84%	
CN1CCN(c2cc3c(Nc4ccc5c(cnn5Cc5ccccc5)c4)ncnc3cn2)CC1 [TCMDC-137767]	5.484%	
CC(=O)c1cc(N2CCCC2)ccc1N [TCMDC-125017]	-63.54%	
CCOc1cc(C(=O)NC2CC(C)(C)NC(C)(C)C2)ccc1-c1cc2cc(Cl)c(Cl)cc2[nH]1 [TCMDC-139960]	72.27%	
Cc1ccc(F)cc1-c1cc(N2CCCN(C(=O)c3ccc(Br)o3)CC2)ncn1 [TCMDC-125089]	67.99%	
N=c1n(Cc2ccccc2)c2ccccc2n1CC(O)c1ccc(Cl)cc1 (stereo not drawn) [TCMDC-124078]	66.41%	
CCOc1ccc(CCCON2C(N)=NC(N)=NC2(C)C)cc1 [TCMDC-131754]	18.76%	
O=C(Nc1cccc(C(F)(F)F)c1)c1ccc(S(=O)(=O)NCC2CCCN2CC2CCCCC2)cc1 (stereo not drawn) [TCMDC-133689]	-36.87%	
Cc1cc(=O)c2cc(Oc3ccc(OC(F)(F)F)cc3)ccc2[nH]1 [TCMDC-138906]	0.2157%	
Cc1ccc(NC(=O)c2ccc(CN3CCCN(Cc4cccc(O)c4)CC3)cc2)cc1F [TCMDC-136395]	3.853%	
CN1CCCc2ccc(NC(=O)Nc3ccc(-c4ccccc4)cc3)cc2C1 [TCMDC-133730]	-3.95%	
Cc1cccc(CNc2nccc3[nH]c4ccccc4c23)c1 [TCMDC-136334]	-2.626%	
COc1cc(-c2ccccc2)ccc1C(=O)Nc1ccc2c(c1)N(C)CCC2 [TCMDC-141219]	-85.17%	
O=C(Nc1ccc2c(c1)OCO2)NC1CCN(c2ccnc(NCc3ccc(F)cc3)n2)CC1 [TCMDC-133635]	26.57%	

Structure (SMILES)	% Inhibition	% Inhibition (% Inhibition)
O=C(Cn1c(SCc2cccc(F)c2F)cc(=O)c2ccccc21)N(CCc1cnc[nH]1)Cc1ccc(-c2ccc(C(F)(F)F)cc2)cc1 [TCMDC-141484]	44.33%	
COc1cc(Cc2cnc(N)nc2N)cc(OCC(C)(C)C(=O)O)c1OC [TCMDC-137887]	-9.297%	
COc1cccc(CN2CCN(C(c3ccccc3)c3ccccc3)CC2)c1O [TCMDC-125556]	-14.13%	
O=C(NCC1COc2ccccc2O1)c1cnc2c(c1)nc(-c1cnc(-c3ccccc3)[nH]1)n2CCSCc1c(F)cccc1Cl (stereo not drawn) [TCMDC-139692]	12.96%	
Cc1cccc2nc(-c3ccc(-c4cccc(NC(=O)CN5CCN(C)CC5)c4)s3)[nH]c12 [TCMDC-136988]	20.22%	
O=C(/C=C/c1ccc(C(F)(F)F)cc1)NCCCCCN1CCC(c2c[nH]c3ccccc23)CC1 [TCMDC-139209]	23.24%	
CC1CCN(CC[C@H]2CCCN2S(=O)(=O)c2cccc(NC(=O)Nc3ccc(C(F)(F)F)cc3)c2)CC1 [TCMDC-141021]	-52.23%	
Cn1cnc2c(Nc3ccncc3)nc(-c3ccc4c(c3)OCO4)nc21 [TCMDC-141274]	36.93%	
COc1ccccc1NC(=O)Nc1cccc(-c2cccc(-c3nc4ccc(C(F)(F)F)cc4[nH]3)c2)c1 [TCMDC-133205]	10.02%	
NC1=NC(c2ccccc2)(c2cccc(O)c2)C(=O)N1CCCc1ccccc1 (stereo not drawn) [TCMDC-132351]		-3.76%
O=C(NC1CCN(Cc2ccccc2)CC1)c1ccc(-c2nc3cc4ccccc4cc3[nH]2)s1 [TCMDC-140122]	18.76%	
C=C(C)CSc1nc2c(c(=O)n1CCc1ccccc1)C1(CCCC1)Cc1ccccc1-2 [TCMDC-123892]	66.35%	
Cc1cc(NC(=O)NCCN2CCC(NS(=O)(=O)c3ccccc3Cl)C2)c2ccccc2n1 (stereo not drawn) [TCMDC-136142]	-23.32%	
COc1ccc(CC(Cc2ccc(OC)cc2)NCC(O)c2cccc(Cl)c2)cc1 (stereo not drawn) [TCMDC-131543]	12.1%	
CC(C)C(=O)NC(c1ccc(N(C)C)cc1)c1cc(Cl)c2cccnc2c1O (stereo not drawn) [TCMDC-123643]	90.13%	
Cc1ccc(F)cc1S(=O)(=O)NCC(C)c1ccc(NC(=O)Nc2cccc(F)c2)cc1 (stereo not drawn) [TCMDC-136380]	-32.92%	
CCOc1ccc(NC(=O)c2ccc(NCCCN3CC(C)CC(C)C3)c([N+](=O)[O-])c2)cc1 (stereo not drawn) [TCMDC-125692]	30.09%	
Cc1ccc2[nH]c(C)c(Br)c(=O)c2c1 [TCMDC-124347]	65.99%	
CC1CN(c2cc(=O)n(Cc3cccc(NC(=O)Nc4ccc(-c5ccccc5)cc4)c3)cn2)CC(C)N1 (stereo not drawn) [TCMDC-133365]	-7.987%	
Cc1ccc(Nc2nc(C)cc(NC3CC3)n2)cc1 [TCMDC-133469]	5.355%	
O=C(Nc1cccc(-c2ccc(-c3nc4ccccc4[nH]3)cc2)c1)c1cccnc1 [TCMDC-136924]	-5.994%	
CC(=O)Nc1ccc(OCCCCN(Cc2ccccc2C(F)(F)F)c2ccc(C(F)(F)F)c(C#N)c2)c(Cl)c1 [TCMDC-133358]	47.4%	
COc1cc(-c2[nH]c(-c3ccc(OCCN(C)C)cc3)cc2-c2ccncc2)ccc1Cl [TCMDC-141225]	-13.45%	

Structure (SMILES)	% Inhibition	% Inhibition (% Inhibition)
CNC(=O)c1c(NC(=O)c2cccs2)sc2c1CCCC2 [TCMDC-125739]	-2.665%	
COCc1ccc(CN2CCC(C(=O)Nc3ccc(-c4nc5ccccc5[nH]4)cc3)CC2)o1 [TCMDC-124678]	-40.1%	
Cc1cc(N(C)C2CCN(CC3CCCCC3)C2)nc(Nc2ccc(Br)cc2)n1 (stereo not drawn) [TCMDC-137023]	-48.72%	
N#Cc1ccc2c(c1)CCN(CCC1CCC(NC(=O)Nc3cnc4ccccc4c3)CC1)C2 (stereo not drawn) [TCMDC-139440]	3.253%	
COc1ccc(CN(C)CCCc2ccc(NC(=O)Cc3ccc4nc(-c5ccccc5)ccc4c3)cc2)cc1OC [TCMDC-131845]	17.3%	
Cc1ccc(NC(=O)c2ccc(NCCCN3CC(C)CC(C)C3)c([N+](=O)[O-])c2)cc1F (stereo not drawn) [TCMDC-125684]	-7.765%	
CC(=O)c1ccc(NC(=O)Nc2ccc(N(C)c3ccnc(Nc4cccc(CS(C)(=O)=O)c4)n3)cc2)cc1 [TCMDC-138736]	-10.01%	
O=C(Nc1ccnc(N2CC3CC2CN3Cc2cccc(O)c2)c1)c1ccc(F)cc1 (stereo not drawn) [TCMDC-134956]	-60.26%	
O=C(Nc1ccc(F)cc1)c1cnc(N2CCN(c3ccncc3)CC2)c(Cl)c1 [TCMDC-134599]	47.6%	
CC(C)(C)c1ccc(CNC(=O)/C=C/c2ccc(CNC3CCNCC3)cc2)cc1 [TCMDC-140773]	88.02%	
Cn1cccc1C(=O)NCC(CCNc1cc(=O)c2ccccc2[nH]1)NCc1cc(Br)cc(Br)c1 (stereo not drawn) [TCMDC-140218]	-44.96%	
O=C(CC1CCCC1)Nc1ccc2c(c1)CCC2 [TCMDC-124327]	8.334%	
CCc1cccc2c(C#N)cn(CC(=O)NCCc3ccccc3)c12 [TCMDC-124363]	56.03%	
COc1ccc(Cn2c(Nc3cccc(C(F)(F)F)c3)nc3cc(C(=O)NC4CC4)cnc32)cc1Cl [TCMDC-138554]	-4.933%	
Cc1cc(C(=O)NCc2ccc(-c3c(C)noc3C)cc2)n(-c2ccc(Cl)cc2)n1 [TCMDC-133781]	35.85%	
O=C(Nc1cc(C(F)(F)F)ccc1Cl)c1ccc(Cn2cc(Br)cn2)cc1 [TCMDC-124912]	-0.3608%	
CCCN(CC)CCOC(=O)c1ccccc1 [TCMDC-131376]	17.72%	
CCC[C@@H]([C@@H](CC1CCCCC1)C(=O)N[C@H](C(=O)Nc1ccccn1)[C@H](C)CC)N(O)C=O [TCMDC-138122]	-1.104%	
COc1ccc(-c2nc3cccnc3n2CC(=O)Nc2c(C)cc(C)cc2C)c(OC)c1 [TCMDC-135284]	61.51%	
Cc1cc2nc(-c3ccc(/C=C/C(=O)NCc4ccc(Cl)c(Cl)c4)cc3)[nH]c2cc1C [TCMDC-140437]	1.168%	
Cc1cc(=O)c(-c2ccc(Oc3ccc(C(F)(F)F)cc3)cc2)c(C)n1O [TCMDC-138136]	12.43%	
CC(C)CNCc1ccc(-c2ccc(CN(CCCN3CCN(C)CC3)C(=O)/C=C/c3ccccc3)cc2)cc1 [TCMDC-140546]	104.5%	
CNCCCNCc1ccc(-c2ccc(F)c(Cl)c2)o1 [TCMDC-125237]	65.13%	
